Potency and affinity values are given separately. Calls of active or inactive are those of the source.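 The calls were made as follows: active = cell killing with a fitted half-effect concentration at or below twice the top valid dose; inconclusive = flat curve with 30 to 70 percent drop, or poor fit; inactive = the rest.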
Test: HEK293T cell cytotoxicity, dose response, cytotoxicity control, ATP luminescence, cherry-pick, set 6 (AID 1053126)

Compound: O=[N+]([O-])c1cccc(-c2n[nH]c(=S)n2-c2ccc(Br)cc2)c1
- outcome: inactive

Compound: O=C(O)c1cccc(NC(=O)c2cn(-c3ccccc3)nc2-c2cccc(Br)c2)c1
- outcome: inactive

Compound: COc1ccc(C2C(C#N)=C(N)Oc3cc(O)ccc32)cc1Cl (stereo not drawn)
- outcome: inactive

Compound: COc1ccc(C2C3=C(CCCC3=O)N(CC(=O)O)C3=C2C(=O)CCC3)cc1Cl
- outcome: inactive

Compound: COc1ccccc1OCc1ccc(C(=O)N(C)c2ccccc2)o1
- outcome: inactive

Compound: COc1cccc2c(=O)c3c(cnn3C)n(C)c12
- outcome: inactive

Compound: COc1cc(C(c2c(C(=O)O)[nH]c3ccccc23)c2c(C(=O)O)[nH]c3ccccc23)ccc1OCc1ccccc1
- outcome: inactive

Compound: Cc1c(C=O)c2ccccn2c1C(=O)c1cccs1
- outcome: inactive

Compound: CCCN1CCN(C(=O)c2ccc(CS(=O)c3ccc(Br)cc3)o2)CC1 (stereo not drawn)
- outcome: inactive

Compound: O=c1oc2cc(O)ccc2cc1S(=O)(=O)c1ccccc1
- outcome: inactive

Compound: CCOC(=O)C1=CN(CC2CCCO2)C=C(C(=O)OCC)C1c1ccccc1C(F)(F)F (stereo not drawn)
- outcome: inactive

Compound: CC(C)N1CCc2c(sc(NC(=O)Cc3ccccc3)c2C#N)C1
- outcome: inactive

Compound: CCOc1ccc2nc(NCCCNC(=O)c3cc(OC)c(OC)c(OC)c3)c(C#N)cc2c1
- outcome: inactive

Compound: Cc1ccc(S(=O)(=O)Nc2ccc(Nc3ccccc3)cc2)cc1
- outcome: inactive

Compound: COc1c(Cl)cc(-c2noc(C)c2C(=O)NCc2ccc3c(c2)OCO3)cc1Cl
- outcome: inactive

Compound: Cc1oc(/N=C/c2ccc(F)cc2)c(C#N)c1C
- outcome: inactive

Compound: CCC(Sc1nc(N)c(NC(=O)c2ccc(OC)cc2)c(=O)[nH]1)C(=O)O (stereo not drawn)
- outcome: inactive

Compound: Cc1cc(CNC(=O)c2ccc3c(c2)OCO3)c2ccccc2n1
- outcome: inactive

Compound: COc1ccc(S(=O)(=O)N2CCCC2CNC(=O)C(=O)NC2CCCC2)cc1 (stereo not drawn)
- outcome: inactive

Compound: Cc1ccc(O)c(NC(=S)NC(=O)COc2ccc(Br)cc2)c1
- outcome: inactive

Compound: O=C(Cn1ccc([N+](=O)[O-])n1)N1CCCCCC1
- outcome: inactive

Compound: Cc1c(C(=O)NCc2ccc3c(c2)OCCO3)sc(=O)n1Cc1ccccc1F
- outcome: inactive

Compound: [O-]/[N+](=C/c1ccccc1)c1ccccc1
- outcome: inactive

Compound: Cc1cccn2c(=O)c(/C=C(\C#N)C(=O)NC3CCS(=O)(=O)C3)c(N3CCC(C(N)=O)CC3)nc12 (stereo not drawn)
- outcome: inactive

Compound: Cn1cccc1/C=N/NC(=O)c1sc2cc(Cl)ccc2c1Cl
- outcome: inactive

Compound: CCOc1ccc2nc(NCCNC(=O)CC)c(C#N)cc2c1
- outcome: inactive

Compound: COc1ccc(C2CC(c3ccccc3)=NN2c2ccc(C(N)=O)cc2)cc1 (stereo not drawn)
- outcome: inactive

Compound: Cc1cccn2c(=O)c3cc(C#N)c(=NC(=O)c4cccs4)n(CC(C)C)c3nc12
- outcome: inactive

Compound: COc1ccccc1C1C2=C(CC(C)(C)CC2=O)N(CC(=O)O)C2=C1C(=O)CC(C)(C)C2
- outcome: inactive

Compound: COc1ccccc1N1CCN(C2CCC(C)CC2)CC1 (stereo not drawn)
- outcome: inactive

Compound: COCc1cc(C)nc(SCC(=O)Oc2ccc(Cl)cc2)c1C#N
- outcome: inactive

Compound: N#CC1=C(N)OC2=C(C(=O)CCC2)C1c1cc2c(cc1Br)OCO2 (stereo not drawn)
- outcome: inactive

Compound: O=c1[nH]c(Nc2ccccc2Cl)cc2ccccc12
- outcome: inactive

Compound: CN1CCc2c(sc(NC(=O)C3CCCCC3)c2C(N)=O)C1
- outcome: inactive

Compound: O=C(NNc1cc(N2CCCC2)nc(N2CCCC2)n1)c1ccc([N+](=O)[O-])cc1
- outcome: inactive

Compound: CC(=O)N=c1c(C#N)cc2c(=O)n3ccccc3nc2n1CCCOC(C)C
- outcome: inactive

Compound: CCN(c1ccccc1)S(=O)(=O)c1ccc(OC)c(NC(=O)CN(C)C)c1
- outcome: inactive

Compound: Cc1ccc(C(=O)OCC(=O)Nc2c(C)nn(-c3ccccc3)c2C)c(O)c1
- outcome: inactive

Compound: CCCn1c(=N)c(S(=O)(=O)c2ccccc2)cc2c(=O)n3ccccc3nc21
- outcome: inactive

Compound: CCc1nnc(NC(=O)c2ccc(-c3ccccc3F)o2)s1
- outcome: inactive

Compound: Cc1cc(-n2c(=O)c(C#N)cc3c(=O)n4cccc(C)c4nc32)no1
- outcome: inactive

Compound: N#Cc1ccc(OCC(=O)OCC(=O)N2CCc3ccccc32)cc1
- outcome: inactive

Compound: CCOCCCNc1c(CC)c(C)c(C#N)c2nc3ccccc3n12
- outcome: inactive

Compound: O=C(NNc1c2ccccc2nc2ccccc12)c1ccc(O)cc1
- outcome: inactive

Compound: CC(=O)c1cc2c(ccc3ccccc32)oc1=O
- outcome: inactive

Compound: COc1ccc(S(=O)(=O)Cc2ccc(C(=O)N3CCN(Cc4ccccc4)CC3)o2)cc1
- outcome: inactive

Compound: CCNC(=O)c1cc2c(=O)n3cccc(C)c3nc2n(Cc2ccc(C)cc2)c1=N
- outcome: inactive

Compound: CCOc1ccc(C(=O)c2cc3ccc(O)cc3oc2=O)cc1
- outcome: inactive

From PubChem BioAssay AID1053126 (Broad Institute, 2014)
